Values joined by “and” are separate entries in the source; they are usually repeats but may differ in a detail not shown here. Equal values may be shown once. A structure can be active in one record and inactive in another. Active and inactive are the calls of the source. How the source made its calls: active means hit-call score of the fitted dose curve at least 0.9, where 1 is the maximum; inactive means score below 0.9.

Read-out in test [1]: urokinase Plasminogen Activator (uPA), PLAU (gene 5328)
Kind of test: BSK_BF4T_uPA: BioMAP Diversity Plus: BF4T Assay for urokinase Plasminogen Activator (uPA) Biomarker Activity (AID 2284275). Particulars: primary human bronchial epithelial cells with fibroblasts. In outline:
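Co-culture of human bronchial epithelial cells and dermal fibroblasts; uPA quantified by ELISA 24 hours after dosing, fitted relative to DMSO. Parallel SRB total-protein staining assessed overt cytotoxicity.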

Read-out in test [2]: Matrix Metallopeptidase 9 (MMP9), MMP9 (gene 4318)
Kind of test: BSK_BF4T_MMP9: BioMAP Diversity Plus: BF4T Assay for Matrix Metallopeptidase 9 (MMP9) Biomarker Activity (AID 2284276). Particulars: primary human bronchial epithelial cells with fibroblasts. In outline: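 Co-culture of human bronchial epithelial cells and dermal fibroblasts dosed for 24 h; MMP-9 quantified by ELISA and fitted upward versus DMSO. Cytotoxicity monitored in parallel cultures by SRB total-protein staining at the biomarker time point.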

Read-out in test [3]: Interleukin-8 (IL8), CXCL8 (gene 3576)
Kind of test: BSK_IMphg_IL8: BioMAP Diversity Plus: IMphg Assay for Interleukin-8 (IL8) Biomarker Activity (AID 2284277). Particulars: primary human endothelial cells with macrophages. The procedure, abridged: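 Co-culture of human venular endothelial cells and macrophages exposed to chemicals for 24 h; IL-8 quantified by ELISA and compared against the DMSO baseline, with SRB total-protein staining in parallel cultures for cytotoxicity.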

Read-out in test [4]: Intercellular Adhesion Molecule 1 (ICAM1), ICAM1 (gene 3383)
Kind of test: BSK_BE3C_ICAM1: BioMAP Diversity Plus: BE3C Assay for Intercellular Adhesion Molecule 1 (ICAM1) Biomarker Activity (AID 2284278).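 On outcome: cell-surface ICAM-1 protein level quantified by ELISA.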 Conditions: primary human bronchial epithelial cells. The procedure, abridged: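 Measured by ELISA: ICAM-1 expressed by primary human bronchial epithelial cells 24 h after compound treatment, with upward-direction fitting versus DMSO vehicle.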

Read-out in test [5]: Interferon-inducible T-cell alpha chemoattractant (ITAC), CXCL11 (gene 6373)
Kind of test: BSK_BE3C_ITAC: BioMAP Diversity Plus: BE3C Assay for Interferon-inducible T-cell alpha chemoattractant (ITAC) Biomarker Activity (AID 2284279). Particulars: primary human bronchial epithelial cells. In outline:
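Steps: dose human bronchial epithelial cells with chemical; incubate 24 h; measure I-TAC by ELISA; fit endpoint in positive direction against DMSO control. Cytotoxicity was checked in parallel cultures by SRB staining at harvest.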

Read-out in test [6]: Epidermal growth factor receptor (EGFR), EGFR (gene 1956)
Kind of test: BSK_BE3C_EGFR: BioMAP Diversity Plus: BE3C Assay for Epidermal growth factor receptor (EGFR) Biomarker Activity (AID 2284281). Conditions: primary human bronchial epithelial cells. The procedure, abridged: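 Compound is added to human bronchial epithelial cells, cells incubate 24 h, then EGFR is detected by ELISA. Values reflect positive-direction fitting relative to DMSO.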

Read-out in test [7]: KRT18 (gene 3875)
Kind of test: BSK_BE3C_Keratin818: BioMAP Diversity Plus: BE3C Assay for Keratin 818 Biomarker Activity (AID 2284282). Conditions: primary human bronchial epithelial cells. In outline: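 BE3C: human bronchial epithelial primary cells, 24 h exposure, Keratin 8/18 ELISA; DMSO = negative control/baseline; cytotoxicity by parallel SRB stain (0.1% SRB after 10% TCA fixation, 560 nm).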

Read-out in test [8]: Matrix Metallopeptidase 9 (MMP9), MMP9 (gene 4318)
Kind of test: BSK_BE3C_MMP9: BioMAP Diversity Plus: BE3C Assay for Matrix Metallopeptidase 9 (MMP9) Biomarker Activity (AID 2284283). Conditions: primary human bronchial epithelial cells. In outline: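 Human primary bronchial epithelial cells exposed 24 h to compound. MMP9 quantified by ELISA. SRB total-protein staining of parallel cultures assesses cytotoxicity. Positive-direction fit relative to DMSO.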

Read-out in test [9]: Plasminogen activator inhibitor-1 (PAI1), SERPINE1 (gene 5054)
Kind of test: BSK_CASM3C_PAI1: BioMAP Diversity Plus: CASM3C Assay for Plasminogen activator inhibitor-1 (PAI1) Biomarker Activity (AID 2284284).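 Further: PAI-1 protein level measured by ELISA 24 h after dosing.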 Particulars: primary human coronary artery smooth muscle cells.

Read-out in test [10]: Vascular cell adhesion molecule 1 (VCAM1), VCAM1 (gene 7412)
Kind of test: BSK_IMphg_VCAM1: BioMAP Diversity Plus: IMphg Assay for Vascular cell adhesion molecule 1 (VCAM1) Biomarker Activity (AID 2284286). Conditions: primary human endothelial cells with macrophages. In outline:
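Human venular endothelial cells co-cultured with macrophages; VCAM-1 quantified by ELISA 24 h after dosing, fitted in the positive direction against DMSO. Cytotoxicity was checked in parallel cultures by SRB total-protein staining (0.1% SRB after 10% TCA fixation, 560 nm).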

Read-out in test [11]: Intercellular Adhesion Molecule 1 (ICAM1), ICAM1 (gene 3383)
Kind of test: BSK_hDFCGF_ICAM1: BioMAP Diversity Plus: hDFCGF Assay for Intercellular Adhesion Molecule 1 (ICAM1) Biomarker Activity (AID 2284287). Conditions: primary human foreskin fibroblasts. In outline: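 Primary human foreskin fibroblasts (hDFCGF system) dosed with chemical; ICAM-1 quantified by ELISA at 24 h relative to DMSO. Parallel SRB total-protein staining to assess overt cytotoxicity.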

Read-out in test [12]: CD40, CD40 (gene 958)
Kind of test: BSK_IMphg_CD40: BioMAP Diversity Plus: IMphg Assay for CD40 Biomarker Activity (AID 2284288). Particulars: primary human endothelial cells with macrophages. In outline:
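Venular endothelial cells co-cultured with macrophages (human primary), CD40 measured by ELISA 24 h after dosing. Positive-direction fit vs DMSO baseline; cytotoxicity tracked by SRB total-protein staining in parallel cultures.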

Read-out in test [13]: TIMP metallopeptidase inhibitor 2 (TIMP2), TIMP2 (gene 7077)
Kind of test: BSK_hDFCGF_TIMP2: BioMAP Diversity Plus: hDFCGF Assay for TIMP metallopeptidase inhibitor 2 (TIMP2) Biomarker Activity (AID 2284289). Conditions: primary human foreskin fibroblasts. In outline:
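Primary human foreskin fibroblasts in the hDFCGF system, dosed for 24 h; TIMP-2 level measured by ELISA, fitted in the positive direction against DMSO; cytotoxicity checked in parallel by sulforhodamine B total protein staining.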

Read-out in test [14]: Interleukin-1 alpha (IL1a), IL1A (gene 3552)
Kind of test: BSK_IMphg_IL1a: BioMAP Diversity Plus: IMphg Assay for Interleukin-1 alpha (IL1a) Biomarker Activity (AID 2284290). Conditions: primary human endothelial cells with macrophages. In outline:
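Human venular endothelial cells co-cultured with macrophages, IMphg system. IL-1α is measured by ELISA 24 h after dosing and fitted in the positive direction against DMSO. Cytotoxicity is assessed by SRB staining of parallel cultures.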

Read-out in test [15]: E-selectin (Homo sapiens) (UniProt P16581)
Kind of test: BSK_IMphg_ESelectin: BioMAP Diversity Plus: IMphg Assay for Eselectin Biomarker Activity (AID 2284291). Particulars: primary human endothelial cells with macrophages. In outline:
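Human venular endothelial cell–macrophage co-culture, E-selectin measured by ELISA 24 h after chemical dosing. Signal fitted in the positive direction against DMSO as negative control and baseline.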

Test [16] is described as follows: BSK_IMphg_SRB: Viability Assessment in the BioMAP Diversity Plus: IMphg Assay (AID 2284292).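 Further: measured one day after compound addition.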 Conditions: primary human endothelial cells with macrophages. The procedure, abridged: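 Human venular endothelial cells with macrophages, 24 h after chemical dosing; total protein by 0.1% SRB staining after 10% TCA fixation, read at 560 nm. Positive-direction fitting versus DMSO baseline.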

Read-out in test [17]: Macrophage colony-stimulating factor (MCSF), CSF1 (gene 1435)
Kind of test: BSK_IMphg_MCSF: BioMAP Diversity Plus: IMphg Assay for Macrophage colony-stimulating factor (MCSF) Biomarker Activity (AID 2284293). Conditions: primary human endothelial cells with macrophages. In outline: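 Co-culture of human venular endothelial cells and macrophages, 24 hours of chemical exposure. M-CSF quantified by ELISA, with parallel SRB total-protein staining for cytotoxicity; activity fitted relative to DMSO.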

Read-out in test [18]: Interleukin-10 (IL10), IL10 (gene 3586)
Kind of test: BSK_IMphg_IL10: BioMAP Diversity Plus: IMphg Assay for Interleukin-10 (IL10) Biomarker Activity (AID 2284294). Particulars: primary human endothelial cells with macrophages. In outline: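 Human venular endothelial cells cocultured with macrophages, dosed 24 h; IL-10 measured by ELISA, activity relative to DMSO. Cytotoxicity assessed in parallel cultures by sulforhodamine B total-protein staining.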

Read-out in test [19]: Thrombomodulin, THBD (gene 7056)
Kind of test: BSK_LPS_Thrombomodulin: BioMAP Diversity Plus: LPS Assay for Thrombomodulin Biomarker Activity (AID 2284296). Particulars: primary human HUVEC with PBMC. In outline: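 Human umbilical vein endothelial cells co-cultured with PBMC and stimulated with LPS; cell-surface thrombomodulin measured by ELISA 24 hours after compound. Gain or loss versus DMSO; cytotoxicity checked by SRB staining in parallel cultures.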

Test [20] can be described thus: IUF_NPC2c_oligodendrocyte_migration_120hr: Leibniz Research Institute for Environmental Medicine (IUF) 120-hour Neural Progenitor Cell Migration Assay for Oligodendrocyte Migration (NPC2c) (AID 2284297).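 Further: O4-positive oligodendrocyte migration distance divided by radial glia migration distance.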 In outline: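 Human fetal neural progenitor spheres (0.3 mm) are plated on poly-D-lysine/laminin in N2 differentiation medium and exposed for 120 h, with half-medium renewal at day 3. Oligodendrocyte (O4+) migration distance comes from ICC imaging, normalised to radial glia migration.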

Sequence of E-selectin (Homo sapiens) (P16581 whole entry, looked up): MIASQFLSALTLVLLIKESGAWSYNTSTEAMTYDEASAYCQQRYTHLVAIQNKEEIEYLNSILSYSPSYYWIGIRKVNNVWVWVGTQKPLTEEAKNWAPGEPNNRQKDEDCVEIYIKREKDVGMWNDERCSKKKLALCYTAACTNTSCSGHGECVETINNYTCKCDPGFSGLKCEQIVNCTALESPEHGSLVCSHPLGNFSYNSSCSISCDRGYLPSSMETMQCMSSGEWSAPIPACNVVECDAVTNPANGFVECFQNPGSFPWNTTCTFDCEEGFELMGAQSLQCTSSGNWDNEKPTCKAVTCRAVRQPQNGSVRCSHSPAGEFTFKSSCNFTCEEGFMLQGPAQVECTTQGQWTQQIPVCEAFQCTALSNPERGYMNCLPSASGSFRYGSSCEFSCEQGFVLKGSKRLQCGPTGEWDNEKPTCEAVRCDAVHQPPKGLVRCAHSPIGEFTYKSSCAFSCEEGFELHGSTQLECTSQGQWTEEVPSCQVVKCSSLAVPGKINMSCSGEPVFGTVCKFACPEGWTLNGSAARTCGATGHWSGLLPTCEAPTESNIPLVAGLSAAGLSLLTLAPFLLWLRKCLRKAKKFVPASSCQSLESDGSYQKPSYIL

As for `O=C(O)CCC(F)(F)C(F)(F)C(F)(F)C(F)(F)C(F)(F)C(F)(F)F`, the result in test [1], in test [2], in test [4], in [5], in test [6] and in test [7] was inactive. For the same compound, the result in test [8], in [9], in test [10], in test [11], in test [12] and in [13] was inactive. Further, the outcome in test [15], in test [16], in test [17] and in [19] was inactive. The concentration at half-maximal activity (AC50) in test [3] was 14.2 µM (active) and 23 µM (active) and 17.1 µM (active); in [14], 5.95 µM (active) and 16.4 µM (active) and 20.5 µM (active); in test [18] it was 38 µM (active) and 30 µM (active).

As to `O=C1NS(=O)(=O)c2ccccc21`, the outcome in [4], in test [5], in [6], in test [7], in test [8] and in test [9] was inactive. In addition, the outcome in [11], in test [13], in test [19] and in [20] was inactive. Further, the AC50 in test [19] was 1.09 µM (active).

As for `CC(=O)Nc1ccc(O)cc1`, in [20], the call was inactive.

In the case of `O=C(CCCN1CCC(O)(c2ccc(Cl)cc2)CC1)c1ccc(F)cc1`, in test [20], the outcome was inactive.

`O=P(O)(O)CCC(F)(F)C(F)(F)C(F)(F)C(F)(F)C(F)(F)C(F)(F)C(F)(F)C(F)(F)F`: the result in test [1], in test [2], in test [3], in test [4], in test [5] and in test [6] was inactive. For the same compound, the result in test [7], in test [8], in test [9], in test [10], in [11] and in test [12] was inactive. Also, the result in test [13], in test [14], in test [16], in [17] and in test [19] was inactive. Moreover, the AC50 in test [3] was 40.1 µM (active); in [11], 25.7 µM (active); in test [15], 37.8 µM (active) and 34.5 µM (active); in test [18] it was 39.7 µM (active) and 31.3 µM (active).

In the case of `O=C(O)C(F)(F)OC(F)(F)C(F)(F)OC(F)(F)C(F)(F)OC(F)(F)C(F)(F)C(F)(F)C(F)(F)F`, the AC50 is 14.6 µM (active) in test [1]; 11.2 µM (active) and 8.88 µM (active) in [2]; 54.2 µM (active) and 7.06 µM (active) in test [3]; 6.39 µM (active) and 5.8 µM (active) in test [4]; 5.77 µM (active) and 5.71 µM (active) in [5]; 3.28 µM (active) and 2.7 µM (active) in test [7]. In addition, the AC50 in [8] was 5.94 µM (active) and 4.69 µM (active); in test [10], 51.8 µM (active) and 48.8 µM (active); in test [11], 19.7 µM (active) and 17.2 µM (active); in test [12] it was 42.4 µM (active) and 40.9 µM (active); in test [13], 7.91 µM (active) and 7.94 µM (active); in test [14] it was 44.1 µM (active) and 22.4 µM (active). Moreover, the AC50 in [15] is 40.8 µM (active) and 31.9 µM (active); in [16], 53.4 µM (active) and 51.8 µM (active); in test [18] it was 53.4 µM (active) and 56.3 µM (active); in [19], 45.8 µM (active) and 44.1 µM (active). Moreover, the outcome in [1], in [6], in [9] and in test [17] was inactive.

Source of the values: PubChem BioAssay (EPA / NIEHS).
